Data from PubChem BioAssay AID1508600 (Functional Genomics Laboratory (NCATS/FGL), 2020).
Screen size: about 53,000 sequences; about 3,700 (7%) were called active. This excerpt belongs to a sample that is enriched for actives. Values without a mark were called inactive.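 The calls were made as follows: active = gene knockdowns whose robust z-score for IL-1 alpha signal is at least 2 or at most -2, so actives lie on both sides; inactive = the rest.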

Test: Components of the Cytosolic LPS Sensing Pathway: Gene Identification via Genome-wide siRNA Screen;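 also: robust z of the log signal after scaling to non-targeting control siRNA wells of the plate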
Conditions: RAW264.7 macrophages, IL-1a HTRF, actives lie on both sides, screened at 100 nM (by protocol), cells primed 5 h with Pam3CSK4 first
Procedure, shortened: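 RAW264.7; siRNA 100 nM final, RNAiMAX, 48h 37 degrees C; Pam3CSK4 5 h; LipidA + TransIT-TKO 24 h; IL-1a HTRF; CellTiter-Glo viability; robust z vs negative-control median.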

**Q.** With GGAUGAAACUAUUCAGCACTT against Chml as the sequence, how does the z-score read?
**A.** Its z-score is -0.635.

**Q.** Which z-score does the source give for GGUGAAACCUGUCAUUCACTT against Dcdc2a here?
**A.** Its z-score is -0.405.

**Q.** For CCCUAAUAAAUUCCAAAUCTT against H2-Ke6, which z-score is on record?
**A.** The z-score was 1.81.

**Q.** For CCUUCUCUUUGCUCUAUGUTT against Olfr1284, which z-score is on record?
**A.** Its z-score is -0.647.

**Q.** For GCCCAUCACAAAUAAACAATT against B230340J04Rik, which z-score is on record?
**A.** The z-score was -1.17.

**Q.** For CCACCUUCCUAUGUUUGUATT against Ebf2, which z-score is on record?
**A.** Its z-score is 3.73 (active).

**Q.** With GGACUACGUAUUUUCCCUGTT against Cyc1 as the sequence, how does the z-score read?
**A.** Its z-score is -0.39.

**Q.** With CCACGACACGCAAGAUGAGTT against Fzd8 as the sequence, how does the z-score read?
**A.** Its z-score is -0.756.

**Q.** Which z-score does the source give for GGCUUAUACGCUCCAUAUUTT against Gykl1 here?
**A.** The z-score was -0.214.

**Q.** For GGUCAGGUAGGGAUAUACATT against Dele1, which z-score is on record?
**A.** Its z-score is -1.59.

**Q.** With GGUCAACCUAAACCAGCAGTT against Csn1s2a as the sequence, how does the z-score read?
**A.** The z-score was -0.182.

**Q.** For GCAGAAAUUAACAAGUCUCTT against Kif2c, which z-score is on record?
**A.** Its z-score is 0.816.

**Q.** With GGUGGUCACUAAGAAGUUCTT against Prps1l1 as the sequence, how does the z-score read?
**A.** The z-score was 2.48 (active).

**Q.** For GGUCUGAUAACUCUGGAGGTT against Snf8, which z-score is on record?
**A.** Its z-score is -0.0859.

**Q.** With CGUGGACAUCGAUAUCACCTT against Slc26a8 as the sequence, how does the z-score read?
**A.** The z-score was -0.737.

**Q.** With GGUCACAGAAUCGGUUUCATT against Cuta as the sequence, how does the z-score read?
**A.** Its z-score is 1.02.

**Q.** For GCCUAACUAUGAAACUUCGTT against Ppp1r11, which z-score is on record?
**A.** The z-score was 0.754.

**Q.** Which z-score does the source give for “GGAAGGACUGUCAAAUGGCTT against Med11” here?
**A.** The z-score was -0.171.

**Q.** With GCAUCGAAAAUCUUUCCAATT against Fibcd1 as the sequence, how does the z-score read?
**A.** Its z-score is 1.6.

**Q.** For CCUGUUAAUUGAUUACCUUTT against Pla2r1, which z-score is on record?
**A.** Its z-score is 1.03.

**Q.** Which z-score does the source give for GGUUCUAGACAAUUACCUGTT against Clic1 here?
**A.** The z-score was 2.43 (active).

**Q.** Which z-score does the source give for CGACAGAGUGAAAAUUAAGTT against Setd3 here?
**A.** The z-score was -0.937.

**Q.** With GGAAUAUCCGUAAUAACUATT against Grin2b as the sequence, how does the z-score read?
**A.** Its z-score is 2.82 (active).

**Q.** Which z-score does the source give for GCUAAUCGGAUGCUGAAGCTT against Psmb7 here?
**A.** Its z-score is 0.71.

**Q.** For GCCUCAUUAUGAGUUGGCATT against Olfr1419, which z-score is on record?
**A.** The z-score was -2.51 (active).

**Q.** Which z-score does the source give for GGGAGUAAAGAAAAUGUUATT against Atxn2 here?
**A.** Its z-score is -0.112.

**Q.** Which z-score does the source give for GGCAUUUACUUACUGUUCATT against Slc39a10 here?
**A.** Its z-score is -0.331.

**Q.** For GGAACAGCUGUGAUUAACGTT against Prdx4, which z-score is on record?
**A.** The z-score was 0.343.

**Q.** With CCGAAUAGUAGAUAUUAGATT against Zbtb1 as the sequence, how does the z-score read?
**A.** The z-score was -0.628.

**Q.** For GCUUCUUCCUUAGAUGGCATT against Kcnb1, which z-score is on record?
**A.** Its z-score is -1.32.

**Q.** Which z-score does the source give for GGAUAAUAGGAACAAUCUGTT against Sval1 here?
**A.** The z-score was 0.207.

**Q.** For GCUUAUAAAAGACUUACUGTT against Sec24b, which z-score is on record?
**A.** Its z-score is 0.414.

**Q.** For GCACCAGUCGGUAUUCACATT against C1qc, which z-score is on record?
**A.** The z-score was -0.665.

**Q.** For GCCGAACUUCGGAAUUCUGTT against Nf1, which z-score is on record?
**A.** The z-score was 2.08 (active).

**Q.** With GCCUCAUUUGAUCAAUGUCTT against Actr2 as the sequence, how does the z-score read?
**A.** The z-score was 1.86.

**Q.** For GGACCUCACAAUGAGUAUGTT against Thtpa, which z-score is on record?
**A.** The z-score was 1.23.

**Q.** Which z-score does the source give for GGAUUUUCAUCGUGCUUUGTT against Necab3 here?
**A.** The z-score was 1.23.

**Q.** For GGCAUCACUGGUAAACAUUTT against Frzb, which z-score is on record?
**A.** The z-score was -0.196.

**Q.** With GGAGAGCAAAUUAAGUUCATT against Erc1 as the sequence, how does the z-score read?
**A.** Its z-score is 1.01.

**Q.** Which z-score does the source give for GGUACAUCUUAGAGGCCAATT against Epo here?
**A.** The z-score was 2.66 (active).

**Q.** With GCAUUACUUUAAGCCAUAUTT against Rbl1 as the sequence, how does the z-score read?
**A.** The z-score was 3.57 (active).

**Q.** With GGCAAUUACCCACCCUGUUTT against Mfsd6 as the sequence, how does the z-score read?
**A.** Its z-score is -2.57 (active).

**Q.** With GGAUAACCGCCAAUAAAAATT against Msantd3 as the sequence, how does the z-score read?
**A.** Its z-score is 0.255.

**Q.** Which z-score does the source give for GGAGCCUCCAAGUUGUAAGTT against Ifi27l2b here?
**A.** Its z-score is 0.748.

**Q.** With GGAAUCUUUAGACCAUCUCTT against Myh1 as the sequence, how does the z-score read?
**A.** Its z-score is 5.3 (active).

**Q.** With GGGAGGGAAUAGUCAAAAATT against Timm17b as the sequence, how does the z-score read?
**A.** Its z-score is 0.909.

**Q.** With GGCCCAAGAGAUUGAUCAATT against Ivd as the sequence, how does the z-score read?
**A.** The z-score was -0.565.

**Q.** Which z-score does the source give for GGAGUAUGGCGAAUUCUAUTT against Hsp90ab1 here?
**A.** Its z-score is 1.34.

**Q.** Which z-score does the source give for GGUCAAGUAACAUGGUUUGTT against Rundc3b here?
**A.** The z-score was 0.282.

**Q.** For GGUAUAGUUAAAGUGAGAGTT against Sp8, which z-score is on record?
**A.** The z-score was -0.883.

**Q.** With GGAAUAUGCCCAAGUUUUUTT against Ctnna1 as the sequence, how does the z-score read?
**A.** The z-score was 2.86 (active).

**Q.** Which z-score does the source give for GGAAGUUACAGAUGUGGCUTT against Nog here?
**A.** The z-score was -0.879.

**Q.** For “GGAAAUAAGCAGCGCAUGCTT against Ippk”, which z-score is on record?
**A.** Its z-score is -1.27.

**Q.** For GGCCAUCCAGAAUUACAUGTT against Vash2, which z-score is on record?
**A.** The z-score was 1.08.

**Q.** Which z-score does the source give for CCUCCUGACCUUAAUCUUGTT against P2rx1 here?
**A.** The z-score was 0.507.

**Q.** For GGACCAACUACACACUACGTT against Grik5, which z-score is on record?
**A.** Its z-score is 0.334.

**Q.** For CCCGUAACCAUUUACUGGUTT against Tyro3, which z-score is on record?
**A.** Its z-score is 0.85.

**Q.** Which z-score does the source give for GCACCUGAGAAGCUCAUUGTT against Chil5 here?
**A.** The z-score was -1.96.

**Q.** For CCAAAUUCCUAUCAAGUUUTT against Ints2, which z-score is on record?
**A.** The z-score was 1.98.

**Q.** With GGUUGUUUAUACCUGUGAUTT against Cfh as the sequence, how does the z-score read?
**A.** The z-score was -0.292.

**Q.** With GGUGGAUUUUGAAACUAUUTT against Pcdhb17 as the sequence, how does the z-score read?
**A.** The z-score was 1.11.

**Q.** For GGAGUAAAAAUGAGUAUGATT against Abcg3, which z-score is on record?
**A.** The z-score was 0.534.

**Q.** Which z-score does the source give for GGUAGGAAACCUCUCAGAGTT against Kcnc1 here?
**A.** Its z-score is 0.85.

**Q.** With GGGAGAAUCGAACUAUAAATT against Raver1 as the sequence, how does the z-score read?
**A.** The z-score was -0.477.

**Q.** Which z-score does the source give for GCUACUUAAGGGUUUGGAUTT against Pcdhb3 here?
**A.** The z-score was 4.67 (active).

**Q.** For GCCGGAUCUAUUAAAGAAATT against Hdac2, which z-score is on record?
**A.** The z-score was 0.134.

**Q.** For GGUUGUGACUACACUAUGGTT against Zfp456, which z-score is on record?
**A.** Its z-score is -1.7.

**Q.** For CGAGCACCUAUUCAUCAUATT against Tdo2, which z-score is on record?
**A.** The z-score was 0.889.

**Q.** Which z-score does the source give for GGUCACAAAGAAGAAUCACTT against Heg1 here?
**A.** Its z-score is -2.31 (active).
